Measurements: PubChem BioAssay (NCATS)
Records with an inconclusive call do not appear. The source made the active and inactive calls. Calls follow the shape of the dose curve; as a rule, active = well fitted inhibition curve with a large enough effect; inconclusive = small, poorly fitted or top-dose-only effect; inactive = flat fitted curve, though single readings scatter.

Target: Voltage-gated inwardly rectifying potassium channel KCNH2 (Homo sapiens) (UniProt Q12809)
Assay: qHTS Assay for Small Molecule Inhibitors of the Human hERG Channel Activity (AID 588834);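 also: lower thallium flux fluorescence means stronger hERG block; nearly all actives have a fitted effect of over 50% in size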; as to activity change, negative = inhibition: top concentration of the series differs between compounds
Details: U2OS BacMam hERG, FluxOR thallium flux fluorescence; series mostly up to 46.1 µM; activity change, negative = inhibition: at the top concentration
From the text: NIH Chemical Genomics Center [NCGC]
National Institutes of Environmental Health Sciences [NIEHS]
National Toxicology Program [NTP]
We have developed a 1536-well cell-based assay for quantitative high throughput screening (qHTS) to determine in vitro hERG channel blockage as a measure of cardio toxicity with small molecules. This particular assay uses the U2OS cell line which is derived from human osteosarcoma.
NCGC Assay Protocol Summary:
HERG assay (FluxORTM thallium flux assay) was initially developed by Invitrogen/Molecular Probes, and then miniaturized into 1536-well plate in a homogeneous format by NCGC. This assay measures the activity of potassium channel using thallium dye (FluxOR) flux as surrogate measurement for potassium into the cells with a FDSS-7000 kinetic plate reader (Hamamatsu Corp., Hamamatsu City, Japan). The hERG ion channel is transduced into mammalian cells (U2OS) using a baculovirus (Bacmam) construct harboring the hERG K+ ion channel. So far we screened LOPAC1280 library (Sigma), the NTP collection of 1408 compounds, and the NCGC Pharmaceutical Collection (NPC), in which many well defined HERG blockers are present. The rank order potencies of many of these compounds are similar to that of other HERG assays (membrane potential, Rb+ flux, patch clamp, etc). This quick and homogeneous assay is also found to be sensitive, specific, and robust.
Using the FluxORTM thallium flux assay, the activity of potassium channel using thallium dye (FluxOR) flux as surrogate measurement for potassium into the cells was measured in the U2OS cell line transduced with hERG K+ ion channel using a baculovirus (Bacmam) using Opti-MEM medium (Invitrogen) containing 2% fetal calf serum (FCS, HyCone) following loading buffer addition, compound treatment for around 10 minutes and finally adding stimulation buffer. The assay was performed in black clear Kalypsys 1536-well plates. In the screen, Astemizole was used as positive controls. Library compounds were measured for their ability to cause hERG channel blockage in the cell line, as reflected by a decrease in fluorescence intensity, in a concentration-dependent manner. […] AC50 values were determined from concentration-response data modeled with the standard Hill equation.
qHTS protocol for hERG-U2OS cellular assay
[Step] [Parameter] [Value] [Description]
1. Day 1: Replace medium in 70-80% confluent T225 flask with 2.5 mL of hERG-BacMam virus plus 12.5 mL of phosphate buffered saline (PBS) (corresponding roughly to a multiplicity of infection ratio of 100 virus particles/cell)
2. Incubation: 4 hrs @ room Temperature in Dark
3. Reagent; Remove virus; wash once with 25 ml DPBS
4. Reagent; 35 ml culture medium
5. Incubation; 37 °C overnight
6. Day2: Reagent; 3 uL; 2000 U2OS cells/well
7. Time; 4 hr; 37 °C incubation
8. Loading buffer; 1 uL; 0.7X;
9. Incubation: 1hr @ RT in Dark.
12. Time; 10min; 37 °C incubation
13. Read fluorescence Intensity on FDSS for 10 Sec with 1 sec interval
14. Reagent; 1 uL; stimulation buffer
15. Read fluorescence Intensity on FDSS for 2 min with 1 sec interval
16. Detection; Fluorescence Intensity; FDSS
% is scaled to controls: 0 for no effect and ±100 for the full control effect; potency is read from the fitted curve at half-maximal effect.

Sequence of Voltage-gated inwardly rectifying potassium channel KCNH2 (Homo sapiens) (Q12809 whole entry, looked up): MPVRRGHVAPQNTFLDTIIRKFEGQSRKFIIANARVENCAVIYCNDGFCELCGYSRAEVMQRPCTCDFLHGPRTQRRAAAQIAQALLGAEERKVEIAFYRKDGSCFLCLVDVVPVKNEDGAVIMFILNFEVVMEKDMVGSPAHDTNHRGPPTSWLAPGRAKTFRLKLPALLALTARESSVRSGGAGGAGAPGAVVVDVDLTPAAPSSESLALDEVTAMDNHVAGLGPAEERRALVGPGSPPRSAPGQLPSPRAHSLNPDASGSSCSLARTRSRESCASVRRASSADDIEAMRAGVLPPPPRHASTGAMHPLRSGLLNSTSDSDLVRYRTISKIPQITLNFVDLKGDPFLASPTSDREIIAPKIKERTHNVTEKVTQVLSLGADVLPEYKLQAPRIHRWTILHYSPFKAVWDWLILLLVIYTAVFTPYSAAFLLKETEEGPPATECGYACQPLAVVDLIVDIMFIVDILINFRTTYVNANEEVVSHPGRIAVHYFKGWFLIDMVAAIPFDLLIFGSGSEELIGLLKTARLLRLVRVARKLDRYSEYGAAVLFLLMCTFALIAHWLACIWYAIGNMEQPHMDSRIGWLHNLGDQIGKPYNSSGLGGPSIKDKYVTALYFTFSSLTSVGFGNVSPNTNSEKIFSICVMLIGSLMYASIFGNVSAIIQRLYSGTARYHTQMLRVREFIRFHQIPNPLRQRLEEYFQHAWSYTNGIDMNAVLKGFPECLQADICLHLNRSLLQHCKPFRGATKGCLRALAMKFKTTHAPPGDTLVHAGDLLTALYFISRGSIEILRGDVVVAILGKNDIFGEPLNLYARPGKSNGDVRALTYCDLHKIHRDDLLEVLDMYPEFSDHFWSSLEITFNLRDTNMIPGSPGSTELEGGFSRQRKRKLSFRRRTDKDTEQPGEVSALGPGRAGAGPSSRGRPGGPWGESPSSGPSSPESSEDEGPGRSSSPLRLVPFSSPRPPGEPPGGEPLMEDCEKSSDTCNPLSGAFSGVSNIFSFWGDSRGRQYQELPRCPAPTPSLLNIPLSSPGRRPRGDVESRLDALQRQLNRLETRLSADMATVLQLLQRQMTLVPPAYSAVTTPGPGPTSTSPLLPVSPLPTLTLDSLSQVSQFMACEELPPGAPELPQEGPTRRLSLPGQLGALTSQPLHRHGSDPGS

SMILES | activity change, negative = inhibition | Potency
COc1ccc2c(c1)c(CC(=O)O)c(C)n2Cc1ccc(F)cc1 | 11.7% (inactive) | –
N=C1Sc2ccccc2C2=NCCCN12 | -18.4% (inactive) | –
CC(C)C1NC(=O)[C@H](CCCCN)NC(=O)[C@@H](Cc2c[nH]c3ccccc23)NC(=O)[C@H](Cc2ccc(O)cc2)NC(=O)[C@H](C)N(C)C(=O)[C@H](Cc2ccccc2)NC1=O (stereo not given in full) | 15.8% (inactive) | –
NC(=O)C1=CN(C2OC(COP(=O)(O)OP(=O)(O)OC[C@H]3O[C@@H](n4cnc5c(N)ncnc54)[C@H](OP(=O)(O)O)[C@H]3O)C(O)C2O)C=CC1 (stereo not given in full) | 15.8% (inactive) | –
Cc1ccccc1N1CCN(S(=O)(=O)C[C@]23CCC(CC2NC(=O)[C@@H](N)CCS(C)(=O)=O)C3(C)C)CC1 (stereo not given in full) | 6.35% (inactive) | –
CC(C)CN(C)c1nc(N)c(C(=O)N=C(N)N)nc1Cl | – | 2 µM (active)
CNC(=O)[C@H]1O[C@@H](n2cnc3c(NCc4cccc(I)c4)ncnc32)[C@H](O)[C@H]1O | -29.4% (inactive) | –
CCCCCCCCCCCCCCC/C=C/[C@@H](O)[C@H](NC(=O)CCCCCCCCCCCCC)OC (tested in a mixture with another compound) | 7.83% (inactive) | –
OC[C@H]1O[C@@H](n2cnc3c(Nc4ccccc4)ncnc32)[C@H](O)[C@H]1O | -20.9% (inactive) | –
CC(C)(c1cc(Br)c(O)c(Br)c1)c1cc(Br)c(O)c(Br)c1 | -12.8% [at 92.2 µM] (inactive) | –
NC(=S)c1ccc[n+]([C@@H]2O[C@@H](COP(=O)([O-])OP(=O)(O)OC[C@H]3O[C@@H](n4cnc5c(N)ncnc54)[C@H](OP(=O)(O)O)[C@H]3O)C(O)C2O)c1 (stereo not given in full) | 18% (inactive) | –
NCCCCNS(=O)(=O)c1cccc2c(Cl)cccc12 | – | 4.47 µM (active)
OC[C@H]1O[C@@H](n2cnc3c(NC4CCCC4)ncnc32)[C@H](O)[C@H]1O | -14.6% (inactive) | –
CN(C)C1C(=O)C(C(N)=O)=C(O)[C@@]2(O)C(=O)C3=C(O)c4c(O)ccc(Cl)c4[C@@H](O)C3C[C@@H]12 (stereo not given in full) | 16.3% (inactive) | –
CCCC(=O)NCCc1c2n(c3ccc(OC)cc13)Cc1ccccc1-2 | -14.1% (inactive) | –
C[C@]12CCC(=O)C=C1CC[C@@H]1C2[C@@H](O)C[C@@]2(C)[C@H]1CC[C@]2(O)C(=O)CO (stereo not given in full) | 9.91% (inactive) | –
CNc1ncnc2c1ncn2[C@@H]1O[C@H](CO)[C@H](O)[C@H]1O | -8.63% (inactive) | –
NC(=NCCC[C@H](N)C(=O)O)NO | 0.123% (inactive) | –
CCCCC#Cc1nc(N)c2ncn([C@@H]3O[C@H](C(=O)NCC)[C@@H](O)[C@H]3O)c2n1 | -5.37% (inactive) | –
Nc1ncnc2c1ncn2[C@@H]1O[C@H](C(=O)NC2CC2)[C@H](O)[C@H]1O | 5.34% (inactive) | –

SMILES | activity change, negative = inhibition | Potency
OC[C@H]1O[C@@H](n2cnc3c(NCCc4ccccc4)ncnc32)[C@H](O)[C@H]1O | 11.9% (inactive) | –
CC(C)(C)[C@]1(O)CCN2CC3c4ccccc4CCc4cccc(c43)[C@@H]2C1 (stereo not given in full) | – | 2 µM (active)
CN1C[C@H](C(=O)N[C@]2(C)O[C@@]3(O)C4CCCN4C(=O)[C@H](Cc4ccccc4)N3C2=O)C[C@@H]2c3cccc4[nH]cc(c34)C[C@H]21 (stereo not given in full) | – | 11.2 µM (active)
COc1c2c(nc3ccccc13)OC(C(C)(O)CO)C2 (stereo not given) | 9.55% (inactive) | –
NCCNC(=O)c1ccc(Cl)cc1 | -19.3% (inactive) | –
O=C(Cc1ccc(Cl)c(Cl)c1)OCCN1CCCC1 | -26.5% (inactive) | –
CC(=O)[C@@]1(O)CC[C@H]2C3CCC4=CC(=O)CC[C@]4(C)C3CC[C@@]21C (stereo not given in full) | 0.617% (inactive) | –
CSc1nc(N)c2ncn([C@@H]3O[C@H](COP(=O)(O)OP(=O)(O)OP(=O)(O)O)[C@H](O)[C@H]3O)c2n1 | 7.69% (inactive) | –
C[C@]12C=CC(=O)C=C1CCC1C2=CC[C@]2(C)[C@@H](C(=O)CN3CCN(c4cc(N5CCCC5)nc(N5CCCC5)n4)CC3)CC[C@@H]12 (stereo not given in full) | -3.45% (inactive) | –
CSc1nc(N)c2ncn([C@@H]3O[C@H](COP(=O)(O)OP(=O)(O)O)[C@H](O)[C@H]3O)c2n1 | 11.6% (inactive) | –
C[C@H]1CC2[C@@H]3CCC4=CC(=O)C=C[C@]4(C)[C@@]3(Cl)[C@@H](O)C[C@]2(C)[C@@]1(O)C(=O)CO (stereo not given in full) | 18.6% (inactive) | –
CC(C)C[C@H]1C(=O)N2CCCC2[C@]2(O)O[C@](NC(=O)[C@@H]3C=C4c5cccc6[nH]c(Br)c(c56)C[C@H]4N(C)C3)(C(C)C)C(=O)N12 (stereo not given in full) | -26.6% (inactive) | –
O=C(Nc1ccccc1)Nc1ccccc1 | 6.42% [at 92.2 µM] (inactive) | –
N.N.N.N.N.N.N.N.N.N.N.N.N.N.O.O.[Cl-].[Cl-].[Cl-].[Cl-].[Cl-].[Cl-].[Ru].[Ru].[Ru] | -8.32% (inactive) | –
CN1C2CCC1CC(NC(=O)c1nn(C)c3ccccc13)C2 (stereo not given) | -5.54% (inactive) | –
Cc1cn([C@H]2C[C@@H](N=[N+]=[N-])[C@@H](CO)O2)c(=O)[nH]c1=O | 10.3% (inactive) | –
NCC1OC(O[C@@H]2[C@H](O)[C@@H](OC3C(O)C(N)CC(N)C3OC3OC(CO)C(O)C(O)C3N)O[C@@H]2CO)C(N)C(O)C1O (stereo not given in full) | 18.9% (inactive) | –
CNC(=O)[C@H]1O[C@@H](n2cnc3c(NCc4ccc(N)cc4)ncnc32)[C@H](O)[C@H]1O | 3.46% (inactive) | –
OC[C@H]1O[C@@H](n2cnc3c(N[C@H]4CC5CCC4C5)ncnc32)[C@H](O)[C@@H]1O (stereo not given in full) | 3.78% (inactive) | –
Nc1nc(Nc2ccccc2)nc2c1ncn2[C@@H]1O[C@H](CO)[C@H](O)[C@H]1O | 4.55% (inactive) | –
